Results as given in PubChem BioAssay AID1053144 (Broad Institute, 2014).
Screen size: about 3,400 compounds; about 160 (4.7%) were called active.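 How the source made its calls: active means fitted curve reaches 30% activation at a concentration no higher than the top valid tested dose, luminescence rising; inconclusive means no clear call, values can overlap the other calls; inactive means signal moving opposite to the expected increase, plus the rest.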 These entries were drawn from the full list. Results with a measured potency or affinity are listed apart.

Assay: TCF/LEF reporter activation in neural progenitors – cell-based, iPS-derived NPC, luciferase, Wnt3a, cherry-pick, dose response (AID 1053144);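 further: Wnt3a stimulus is conditioned medium from Wnt3a-transfected mouse L cells at 5% in well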
Details: Wnt3a EC25, 24 h; series mostly up to 26 µM

activation, inactive:
Cc1nc(C)c(-c2csc(Nc3cccc(O)c3)n2)s1
COc1cccc(NC(=O)c2cccc(Cl)c2)c1
O=C(Nc1nc2ccccc2[nH]1)c1cccc(Cl)c1
O=C(CSc1nncs1)NCCCc1ccccc1
Cc1nc(-c2ccc(NC(=O)c3ccccc3Br)cc2)cs1
CC1=CC(=C2C(=O)c3ccccc3C2=O)C=C(C)N1Cc1ccco1
CCCC(=O)Nc1sc(C(=O)Nc2cccc(N)c2)c(C)c1C(=O)OC
COC(=O)c1c(NC(C)=O)sc(C(=O)Nc2ccccc2F)c1C
CCCc1nc2oc3c(NCC(C)O)ncnc3c2c2c1CCCC2 (centres undefined)
Cc1ccsc1C(=O)OCC(=O)c1ccc[nH]1
Cc1ccsc1C(=O)OCC(=O)N(C)C1CCCCC1
Cc1ccnc(NC(=O)C2COc3ccccc3O2)c1 (centres undefined)
CC(=Nc1ccccc1O)c1sc2ccccc2c1O
CC(=Nc1ccc(C)cc1)c1sc2ccccc2c1O
CCCC(=O)Nc1ccc(C#Cc2ccccc2)cc1
O=C(NN1C(=O)C2C3c4ccccc4C(c4ccccc43)C2C1=O)C1CC1 (centres undefined)
O=C(O)CC(CN1C(=O)c2ccccc2C1=O)c1ccccc1 (centres undefined)
c1ccc(-c2noc(C3CCCCC3)n2)nc1
Nc1ccc2c(c1)C(=O)c1ccccc1C2=O
CCc1ccc(NC2=CC(=O)C(=O)c3ccccc32)cc1
CC(C)NC(=O)c1cc(-c2ccc3c(c2)OCO3)on1
Cc1ccc(S(=O)(=O)N2CCN(C(=O)Cn3c(=O)cnc4ccccc43)CC2)c(C)c1
COc1ccccc1CN(C)C(=O)C1COc2ccccc2O1 (centres undefined)
Cc1ccc(/C=C/C(=O)Nc2cc(C)on2)cc1
CC(=O)Nc1ccc(C(=O)COC(=O)C2CC2)c(F)c1
CCCC(=O)Nc1ccc(C(=O)COC(=O)C2CC2C)cc1 (centres undefined)
Cc1ccc(OCC(=O)O/N=C(\N)c2ccccn2)cc1C
COc1ccc2nc(Nc3ccccc3OC)sc2c1
COc1ccccc1-c1nc(COc2ccc(Cl)cc2Cl)no1
Cc1cc(Cl)ccc1OCc1nnc(-c2ccccc2C)o1
CCOc1ccc(NC2c3ccccc3C(=O)N2c2ccc(Cl)cn2)cc1 (centres undefined)
O=C(CN1C(=O)CCC1=O)Nc1nc(-c2ccc3ccccc3c2)cs1
CCN(CC)S(=O)(=O)c1ccc(O)c(NC(=O)COc2ccc(S(=O)(=O)N3CCOCC3)cc2)c1
O=C1NC(=Nc2ccccc2)S/C1=C/c1cccs1
Cc1ccc(N/C=C2/Sc3ccccc3NC2=O)cc1
COC(=O)[C@@H](Cc1c[nH]c2ccccc12)NC(=O)c1ccc2c(c1)OCO2
CCCCNC(=O)C1CC(c2cccc(F)c2)=NO1 (centres undefined)
COc1ccc(CNC(=O)C(=O)NCC(c2ccco2)N2CCOCC2)cc1 (centres undefined)
O=C(COc1ccc(Cl)cc1Br)NC(=O)NC1CCCC1
Cc1ccc(C(=O)Nc2ccc3c(c2)OCO3)cc1Cl
O=C(NCCc1c[nH]c2ccccc12)c1cc(Cl)c2c(c1)OCO2
O=C(Nc1ccc(F)cc1F)c1cc2ccccc2oc1=O
COc1ccc(/C(N)=N/OC(=O)C2CCCCC2)cc1
Cc1ccc(NC(=O)c2sccc2C)cc1[N+](=O)[O-]
Cc1cccnc1NC(=O)c1cc2ccccc2oc1=O
COc1ccc(-c2nc3c4ccccc4[nH]c(=O)n3n2)cc1
O=C(NCC(=O)N1CCCCC1)c1sc2ccccc2c1Cl
O=C(Nc1nccs1)c1sc2cc(Cl)ccc2c1Cl
C/C(=C\c1ccccc1)C(=O)NCc1ccco1
O=C(NN1C(=O)C2C3c4ccccc4C(c4ccccc43)[C@@H]2C1=O)c1ccccc1 (some centres undefined)
CCOC(=O)c1cccc(COC(=O)c2cccc(-c3nnc(-c4ccccc4)o3)c2)c1
CN(CC(=O)Nc1ccc(F)cc1)C(=O)COC(=O)c1cccc(N(C)C)c1
COc1ccc(/C=C2\CCC(C3CCCC3)C2=O)cc1OC (centres undefined)
Cc1cc(C)n(-c2nc3ccccc3s2)n1
CN(C)c1ccc(-c2ccc3c(=O)c4ccccc4n(C)c3c2)cn1
O=C(COn1nnc2ccccc21)NCC1CCCCC1
O=C(NNS(=O)(=O)c1ccccc1)C1CCN(S(=O)(=O)c2ccccc2)CC1
O=C(Nc1ccccc1)c1cc2ccccc2o1
O=C(c1ccc(F)cc1)c1cc2ccccc2o1
COc1ccc(/C=C2/CCc3ccccc3C2=O)cc1OC
Cc1ccc(/C=C/C(=O)c2nc3ccccc3[nH]2)cc1
O=C(/C(=C/c1ccc(Cl)cc1)c1nc2ccccc2[nH]1)c1ccccc1
Nc1c(C(=O)Nc2ccc(Cl)cc2)oc2ccccc12
CCc1nnc(NC(=O)/C=C/c2ccco2)s1
CCOc1ccc(CCNC(=O)COc2cc(=O)n(C)c3ccccc23)cc1OCC
O=C(/C=C/c1ccco1)Nc1ccccc1C(=O)O
CCOc1ccc(CCNC(=O)COC(=O)c2cccc(N(C)C)c2)cc1OCC
CC(C)(C)c1ccc(/C=C/C(=O)Nc2cccnc2)cc1
Cc1cc(C(=O)COC(=O)c2ccc(O)cc2)c(C)n1CC(F)(F)F
C(=C\c1cc(/C=C/c2ccccc2)ncn1)/c1ccccc1
COc1ccc(C(=O)/C=C/c2ccccc2C(F)(F)F)cc1
COC(=O)c1ccc(NC(=O)Cc2ccccc2)cc1
CCCCOC(=O)Nc1ccc(N2CCCCC2)cc1
COc1ccc(/C=C(/NC(=O)c2ccccc2Cl)C(=O)O)cc1
Cc1nc(Nc2ccccc2)sc1C(=O)c1ccccc1
O=C(O)Cc1sc(Nc2ccccc2)nc1-c1cccs1
O=C(Nc1ccc(Cl)cc1)Nc1ccccc1C(=O)NCc1ccco1
COC(=O)CNc1c(-c2ccccn2)nc2ccc(Br)cn12
Cc1ccsc1C(=O)OCc1cc(=O)n2ccsc2n1
